Source: PubChem BioAssay (several laboratories)
This is a sample that favours compounds with a hit; in the whole collection about 4.3% have one here.
rCAG binder = r(CAG) repeat RNA binding; TO-PRO-1 dye displacement fluorescence; inhibition, % at 3 µM; 370,000 tested, 1.3% active; AID 651821;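 active means inhibition above the plate cutoff, the mean of all test compounds on that plate plus 3 SD, cut at about 35% in these data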;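 further: 0% = DMSO alone and 100% = 100 µM mitoxantrone as full dye displacement; higher means more dye released from RNA so lower well fluorescence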
FAS-TE inh = blocks the thioesterase domain of human fatty acid synthase. P49327. recombinant FAS-TE, OMFH fluorogenic substrate, fluorescence endpoint. inhibition, % at 15 µM. 360,000 tested, 0.67% active. AID 602261;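 active means compounds whose normalised, plate-corrected inhibition of enzyme fluorescence in the single-dose primary screen is 50% or more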;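 further: 0% = DMSO with enzyme and 100% = substrate without enzyme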
Target sequence (P49327 whole entry, looked up, the tested form may be a part): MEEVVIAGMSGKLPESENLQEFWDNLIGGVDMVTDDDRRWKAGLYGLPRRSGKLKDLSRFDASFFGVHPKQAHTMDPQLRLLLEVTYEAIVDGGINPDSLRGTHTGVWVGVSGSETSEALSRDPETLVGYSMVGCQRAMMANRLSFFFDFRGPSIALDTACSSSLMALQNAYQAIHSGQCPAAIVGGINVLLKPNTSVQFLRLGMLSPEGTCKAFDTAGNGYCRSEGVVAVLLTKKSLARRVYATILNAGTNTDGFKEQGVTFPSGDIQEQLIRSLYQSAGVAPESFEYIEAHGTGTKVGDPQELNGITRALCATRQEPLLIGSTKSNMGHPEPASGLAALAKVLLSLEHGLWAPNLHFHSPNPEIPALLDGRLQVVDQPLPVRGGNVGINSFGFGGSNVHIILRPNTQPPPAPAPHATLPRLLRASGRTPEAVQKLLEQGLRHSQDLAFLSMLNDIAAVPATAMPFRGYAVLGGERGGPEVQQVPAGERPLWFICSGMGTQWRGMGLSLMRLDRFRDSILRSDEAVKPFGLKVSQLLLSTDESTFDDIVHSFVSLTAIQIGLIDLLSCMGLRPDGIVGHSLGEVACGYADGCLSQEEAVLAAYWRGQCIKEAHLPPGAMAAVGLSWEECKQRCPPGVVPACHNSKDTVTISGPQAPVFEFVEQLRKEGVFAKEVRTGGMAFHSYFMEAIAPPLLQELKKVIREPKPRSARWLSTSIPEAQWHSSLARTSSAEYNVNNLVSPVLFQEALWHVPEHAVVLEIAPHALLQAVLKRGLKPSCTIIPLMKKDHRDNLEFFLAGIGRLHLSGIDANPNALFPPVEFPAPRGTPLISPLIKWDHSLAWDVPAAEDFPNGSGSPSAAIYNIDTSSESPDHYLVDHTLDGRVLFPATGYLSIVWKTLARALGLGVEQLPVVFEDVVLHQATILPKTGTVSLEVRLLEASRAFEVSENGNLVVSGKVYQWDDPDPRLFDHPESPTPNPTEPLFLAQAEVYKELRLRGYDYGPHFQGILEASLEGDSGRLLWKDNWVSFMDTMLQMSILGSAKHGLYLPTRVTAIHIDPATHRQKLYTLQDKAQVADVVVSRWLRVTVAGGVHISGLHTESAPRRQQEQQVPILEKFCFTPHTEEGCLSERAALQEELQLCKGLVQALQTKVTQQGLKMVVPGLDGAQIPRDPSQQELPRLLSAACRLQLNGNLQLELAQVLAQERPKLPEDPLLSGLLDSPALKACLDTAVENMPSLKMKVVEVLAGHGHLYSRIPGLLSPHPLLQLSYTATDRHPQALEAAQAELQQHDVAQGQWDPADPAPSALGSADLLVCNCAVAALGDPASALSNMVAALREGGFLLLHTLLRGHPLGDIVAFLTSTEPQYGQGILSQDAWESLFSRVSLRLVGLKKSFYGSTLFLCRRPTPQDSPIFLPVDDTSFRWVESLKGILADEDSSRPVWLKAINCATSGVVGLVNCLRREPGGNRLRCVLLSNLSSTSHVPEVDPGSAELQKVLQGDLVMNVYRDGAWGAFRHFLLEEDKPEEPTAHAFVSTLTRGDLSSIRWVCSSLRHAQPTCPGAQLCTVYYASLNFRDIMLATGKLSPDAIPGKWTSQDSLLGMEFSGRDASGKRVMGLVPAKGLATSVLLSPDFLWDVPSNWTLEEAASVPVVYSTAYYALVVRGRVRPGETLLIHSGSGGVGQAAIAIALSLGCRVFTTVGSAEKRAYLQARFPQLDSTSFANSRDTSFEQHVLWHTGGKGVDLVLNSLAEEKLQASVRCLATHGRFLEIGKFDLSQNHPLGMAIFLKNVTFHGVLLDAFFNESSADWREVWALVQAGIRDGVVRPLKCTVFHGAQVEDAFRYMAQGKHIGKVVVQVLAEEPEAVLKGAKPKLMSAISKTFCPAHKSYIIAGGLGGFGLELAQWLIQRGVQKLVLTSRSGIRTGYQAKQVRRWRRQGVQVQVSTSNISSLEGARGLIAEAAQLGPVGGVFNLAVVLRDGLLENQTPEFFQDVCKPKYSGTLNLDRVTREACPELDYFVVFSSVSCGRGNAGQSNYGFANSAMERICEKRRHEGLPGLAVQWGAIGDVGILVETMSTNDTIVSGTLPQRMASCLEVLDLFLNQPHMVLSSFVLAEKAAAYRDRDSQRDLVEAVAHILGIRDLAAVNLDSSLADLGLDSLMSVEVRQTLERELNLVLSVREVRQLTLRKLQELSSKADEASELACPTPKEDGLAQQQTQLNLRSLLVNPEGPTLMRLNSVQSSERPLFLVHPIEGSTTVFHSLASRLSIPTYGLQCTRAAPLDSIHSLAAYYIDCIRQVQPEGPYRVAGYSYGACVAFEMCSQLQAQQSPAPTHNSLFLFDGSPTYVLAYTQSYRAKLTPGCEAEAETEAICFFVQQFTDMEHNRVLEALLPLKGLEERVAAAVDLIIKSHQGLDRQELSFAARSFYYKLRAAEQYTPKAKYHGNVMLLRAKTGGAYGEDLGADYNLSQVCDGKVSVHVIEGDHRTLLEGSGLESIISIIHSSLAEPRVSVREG
NadD block = blocks S. aureus nicotinate mononucleotide adenylyltransferase | purified NadD enzyme, colorimetric absorbance read-out | inhibition, % at 20 µM | 360,000 tested, 0.78% active; in the data active means inhibition above about 26%
NR3A LBD binder = modulates the human NR3A ligand-binding domain; AID 1259313; NR3A LBD differential scanning fluorimetry, Tm shift; 0% = protein alone, 100% = glycine-bound protein; 340,000 tested, 2.5% active; Tm shift relative to glycine control, % at 25 µM;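 active means melting temperature shift of at least 10% of the positive control shift, at one fixed dose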
rCAG binder conf = r(CAG) RNA repeat binding, confirmation. inhibition, % at 3 µM. TO-PRO-1 dye displacement fluorescence. shares compounds with rCAG binder. 4,300 tested, 70% active;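 active means inhibition above a per-plate cutoff, the mean inhibition of sample wells plus 3 SD, cut at about 35% in these data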;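 further: loss of TO-PRO-1 fluorescence as compound displaces dye from 1x1 AA loop RNA; 0% = DMSO only wells and 100% = 100 µM mitoxantrone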
DNA CAG counter = counter-screen for rCAG RNA binders: DNA CAG dye complex inhibitors. shares compounds with rCAG binder. d(CAG) DNA oligo TO-PRO-1 dye displacement, fluorescence. inhibition, % at 3 µM. 4,300 tested, 94% active;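 active means inhibition above its plate's cutoff, the mean test-well inhibition plus 3 SD, cut at about 4.8% in these data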;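 further: 0% = DNA dye mix with DMSO and 100% = 100 µM mitoxantrone; hits displace the dye from DNA and so lower well fluorescence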
DNA CAG DR = disrupts DNA CAG TO-PRO-1 complex in dose response; AID 686960; 250 tested, 20% active; DNA CAG/GTC duplex TO-PRO-1 dye displacement fluorescence; IC50, µM; shares compounds with rCAG binder; in the data active means IC50 below about 10 µM
The depositor's hits bear a star; i = inactive; nt = no result shown.

SMILES	rCAG binder	FAS-TE inh	NadD block	NR3A LBD binder	rCAG binder conf	DNA CAG counter	others
COc1cccc(NC(=O)c2ccccc2-c2ccccc2C(=O)O)c1	2	-3	0	-1	nt	nt
Cc1ccc(S(=O)(=O)Nc2nc3ccccc3nc2N2CCN(c3ccccc3F)CC2)cc1	54*	22	7	1	68*	28*
O=C(CC1CCCC1)N1CC[C@H]2[C@H](CCCN2Cc2cc(F)cc(F)c2)C1	-2	nt	nt	nt	nt	nt
Nc1ccc2c(O)cc(S(=O)(=O)O)cc2c1	87*	-8	4	3	34	9.7*
COc1cc(CCC(C)=O)ccc1OC(=O)c1c(-c2c(F)cccc2Cl)noc1C	1	nt	nt	nt	nt	nt
CC1(c2nnnn2Cc2ccccc2)CCCC(=O)N1Cc1cccs1 (configuration not stated)	1	nt	nt	nt	nt	nt
CC(C)N(Cc1c(O)ccc2c(=O)c(-c3ccc(Cl)cc3)coc12)C(C)C	42*	3	18	4	18	10*
Cc1cc(C)c(S(=O)(=O)/N=C2\C=C(Nc3ccc(C(=O)O)cc3)C(=O)c3ccccc32)c(C)c1	85*	8	31*	-1	81*	50*
COc1ccc(/C=C2\SC(=Nc3ccccc3Cl)NC2=O)c(OC)c1	39*	0	18	nt	46*	13*
N#CCc1nc(C(c2ccccc2)c2ccccc2)no1	40*	3	11	-3	17	8.0*
O=C(/C=C/c1cccs1)NC(=S)Nc1ccc(S(=O)(=O)Nc2ccccc2C(F)(F)F)cc1	56*	47	15	27*	70*	32*	DNA CAG DR=i
CCC(=O)Nc1sc2c(c1C(N)=O)CCC2	2	-7	-4	1	nt	nt
O=C(Nc1nnc(SCc2cccc3ccccc23)s1)C1COc2ccccc2O1 (configuration not stated)	50*	28	6	9	40*	8.2*
Cc1ccc(N2C(=O)C3C4C=CC(CNC(=S)N5CCN(c6ccccn6)CC5)(O4)C3C2=O)cc1 (configuration not stated)	11	1	-3	2	nt	nt
Nc1[nH]c(C(=O)c2ccccc2)c(-c2ccc3ccccc3c2)c1C(=O)NC1CC1	6	nt	nt	nt	nt	nt
Cc1[nH]n(-c2ccccc2)c(=O)c1C(c1cccc([N+](=O)[O-])c1O)c1c(C)[nH]n(-c2ccccc2)c1=O	79*	4	24	19*	46*	13*
COc1cc(/C=C2\SC(=Nc3ccccc3)N(Cc3ccco3)C2=O)ccc1OC(C)C(=O)O (configuration not stated)	67*	22	10	-1	71*	29*	DNA CAG DR=i
O=C1NC(c2ccccc2)(c2ccccc2)C(=O)N1CNc1ccccn1	1	nt	nt	nt	nt	nt
CCS(=O)c1ccccc1C(=O)OCC(=O)Nc1ccc2ccccc2c1 (configuration not stated)	4	7	-3	0	nt	nt
Cc1ccc(/C=c2\s/c(=C(/C#N)C(=O)N3CCCC3)n(Cc3ccco3)c2=O)s1	35*	16	24	-1	12	10*
C/C(C=NNC(=O)c1cc(-c2ccc(Cl)cc2)n[nH]1)=C\c1ccccc1	12	nt	nt	nt	nt	nt
O=C(CN1C(=O)c2ccc([N+](=O)[O-])cc2C1=O)NCC1CCCO1 (configuration not stated)	0	0	-2	1	nt	nt
COC(=O)CC1=NN(c2ccc(OC)cc2)C(=O)/C1=C\c1ccc(Cl)cc1	68*	-8	21	-3	83*	41*
CCCCc1cc(=O)oc2cc(C)cc(OCC(=O)N[C@@H](CSCc3ccccc3)C(=O)O)c12	39*	32	-3	-9	47*	12*
O=C(CN1C(=O)/C(=C/c2ccco2)SC1=S)NC1CCS(=O)(=O)C1 (configuration not stated)	48*	-6	11	0	19	9.4*
SMILES	rCAG binder	FAS-TE inh	NadD block	NR3A LBD binder	rCAG binder conf	DNA CAG counter	others
Cc1ccc(S(=O)(=O)N2[C@@H](c3ccc(Cl)cc3)C(C(=O)O)=CC[C@H]2c2cccc(C)c2)cc1	4	7	10	-12	nt	nt
CCN(CC)c1ccc(-c2nn3c(-c4ccccc4Cl)nnc3s2)cc1	9	nt	nt	nt	nt	nt
C(=C\c1ccc2ccccc2n1)/c1ccccc1	-2	19	-6	-20	nt	nt
O=C(CSCc1cc(=O)[nH][nH]1)Nc1ccc(F)cc1	6	-8	0	0	nt	nt
COC(=O)c1cccc(Cn2ccc3ccc(-c4ccc5ccn(C(=O)C6CCC6)c5c4)cc32)c1	13	nt	nt	nt	nt	nt
Cc1nn(C)c(C)c1CCC(=O)NC1CC(C)(C)Cc2c1cnn2-c1ccccc1 (configuration not stated)	-8	-5	6	-2	nt	nt
C=CCN=C1NC(c2cccc(Cl)c2)C(C(=O)OC)=C(C)N1Cc1cccc(C(F)(F)F)c1 (configuration not stated)	5	nt	nt	nt	nt	nt
Cc1ccc([N+](=O)[O-])cc1N(CC(=O)Nc1ccc(S(=O)(=O)Nc2cccc(C(F)(F)F)c2)cc1)S(C)(=O)=O	58*	29	29	12*	56*	18*
O=C(N[C@H](Cc1ccccc1)C(=O)NCc1ccco1)[C@H]1O[C@@H](n2ccc(=O)[nH]c2=O)[C@H](O)[C@@H]1O	0	nt	nt	nt	nt	nt
COc1ccccc1NC(=O)C(=O)NNS(=O)(=O)c1ccc2ccccc2c1	38*	3	1	-6	28	6.1*
COc1cc(OC)c2c(O)c3c(=O)cc(C)oc3c(-c3c(OC)cc4cc5c(c(O)c4c3O)C(=O)CC(C)(O)O5)c2c1 (configuration not stated)	44*	nt	nt	nt	41*	22*
CCN(C(=O)Cn1nnc(-c2ccncc2)n1)c1ccccc1	0	nt	nt	nt	nt	nt
Cc1ccc(NS(=O)(=O)c2ccc(Cl)c(N=Nc3c(O)[nH]c(=O)[nH]c3=O)c2)cc1Cl	66*	10	31*	11*	76*	36*
COc1c(/C=C2\SC(=Nc3ccccc3Cl)NC2=O)cccc1[N+](=O)[O-]	37*	14	9	-3	71*	29*	DNA CAG DR=i
CCN(Cc1ccccc1)S(=O)(=O)c1ccc(C(=O)Nc2nnc(C3CC3)o2)cc1	45*	8	14	-11	36*	12*
N#Cc1c(NC(=O)c2cccc(S(=O)(=O)Nc3ccc(C(=O)O)cc3)c2)sc2c1CCCC2	61*	5	7	-4	46*	17*
COC(=O)[C@]12C[C@H](CC(=O)NCCC(C)C)C(=O)N(CCc3ccc(OC)c(OC)c3)C1=C[C@H](COCc1ccccc1)O[C@@H]2C	1	nt	nt	nt	nt	nt
Cc1[nH]n(-c2ccccc2)c(=O)c1N=Nc1ccccc1O	40*	22	-7	10*	27	13*
CN(C)S(=O)(=O)c1cccc(C(=O)N/N=C\c2ccccc2[N+](=O)[O-])c1	4	nt	nt	nt	nt	nt
O=C(CSC1=NS(=O)(=O)c2cc(Cl)ccc2N1)Nc1ccccc1F	59*	2	-2	7	35	6.8*
CC1CCN(S(=O)(=O)c2nnc(NC(=O)c3ccccc3Br)s2)CC1	37*	0	1	-1	28	6.5*
CCCCCCCCN1C(=O)[C@@H](CC(=O)NCCCCc2ccccc2)C[C@@]2(C(=O)OC)C1=C[C@H](COCc1ccccc1)O[C@@H]2C	7	nt	nt	nt	nt	nt
